Bioassay records deposited in PubChem BioAssay by National Center for Advancing Translational Sciences (NCATS).
Compounds with a hit are over-represented: about 10% of the library has one in this group of screens.
JMJD2A Tudor: blocks the human JMJD2A Tudor domain | Potency, µM (doses to about 114 µM), for the others: top-dose activity change, negative = inhibition, hits mostly inhibitors | actives 4.4% (n = 390,000) | O75164 | AlphaScreen JMJD2A-Tudor / H3K4me3 peptide binding; also: potency is read from the fitted curve at half-maximal effect; % is scaled to controls: 0 for no effect and ±100 for the full control effect; nearly all actives have a fitted effect of over 50% in size
CtBP-E1A blk: blocks the CtBP interaction with E1A; AlphaScreen GST-E1A/His-CtBP binding, 1536-well; active compounds read low; activity change, % (concentration not given with the values); actives 0.49% (n = 340,000); in the data active = activity change below about -65%; inconclusive = mostly about -30% to -63%; also: % is scaled to controls: 0 for no effect and ±100 for the full control effect
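Protein mix (5X: 125 nM each GST-E1A, His-CtBP) was incubated with pinned compound 2 h at 37 deg C in dark, in 50 mM Tris pH 8.0 buffer with 300 mM NaCl. Glutathione donor and nickel acceptor beads followed; AlphaScreen signal read after 1 h.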
HP1b chromo inh: blocks HP1-beta chromodomain binding to methylated histone tails; AID 540317; AlphaScreen HP1-beta / biotin-H3K9me3 peptide binding; actives 0.56% (n = 390,000); P83916; Potency, µM (highest dose often 114 µM), inactives show at the top dose activity change, negative = inhibition, most hits filed as inhibitors; also: potency is read from the fitted curve at half-maximal effect; nearly all actives have a fitted effect of over 70% in size
Target sequence (P83916 whole entry, looked up): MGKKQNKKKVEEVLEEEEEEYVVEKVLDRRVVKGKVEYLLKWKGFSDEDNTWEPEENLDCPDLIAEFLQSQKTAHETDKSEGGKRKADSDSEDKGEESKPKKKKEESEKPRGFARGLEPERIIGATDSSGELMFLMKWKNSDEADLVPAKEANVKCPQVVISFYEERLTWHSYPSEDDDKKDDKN
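HP1-beta protein (50 nM final) preincubated 30 min at room temperature with biotinylated H3(1-18)K9me3 peptide (50 nM) in PBS pH 7.4, 0.01% Tween-20, then compound added for 30 min. AlphaScreen streptavidin donor/nickel chelate acceptor beads (10 ug/mL final), 30 min dark, luminescence read.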
G9a block: G9a (human) methyltransferase inhibition; Q96KQ7; G9a H3K9 monomethylation, AlphaScreen, 2 h; Potency, µM (series often up to 102 µM), for the others: top-dose activity, negative = inhibition, actives largely listed as inhibitors; actives 8.8% (n = 350,000); also: potency is read from the fitted curve at half-maximal effect; % is scaled to controls: 0 for no effect and ±100 for the full control effect; nearly all actives have a fitted effect of over 75% in size
Target sequence (Q96KQ7 913-1193 limits assumed): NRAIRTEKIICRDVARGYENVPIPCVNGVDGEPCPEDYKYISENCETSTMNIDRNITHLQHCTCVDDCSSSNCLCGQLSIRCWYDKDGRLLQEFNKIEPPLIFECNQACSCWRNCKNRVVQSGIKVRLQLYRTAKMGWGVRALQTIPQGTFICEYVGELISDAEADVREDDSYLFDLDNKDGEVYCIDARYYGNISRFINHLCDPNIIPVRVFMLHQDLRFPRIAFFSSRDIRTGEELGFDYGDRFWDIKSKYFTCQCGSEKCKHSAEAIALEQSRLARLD
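G9a (20 nM) preincubated 15 min RT with compounds, then 500 nM biotinylated H3K9 peptide and 20 uM SAM added; 2 h RT reaction. Monomethyl-H3K9 product detected by AlphaScreen with anti-H3K9me1 antibody, streptavidin donor and anti-rabbit IgG acceptor beads.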
Six1-Eya2 blk: inhibitors of human Six1/Eya2 interaction; Q15475+O00167; AlphaScreen GST-Six1/His-Eya2 binding, biochemical; active compounds read low; activity change, % (concentration not given with the values); actives 0.56% (n = 360,000); in the data active = activity change below about -65%; inconclusive = mostly about -30% to -63%; also: % is scaled to controls: 0 for no effect and ±100 for the full control effect
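Compounds are tested against tagged Six1 and Eya2 proteins bridged by glutathione donor and nickel acceptor beads; after a one-hour incubation at 37 °C without light, AlphaScreen emission is recorded.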
BAZ2B block: blocks human BAZ2B; Q9UIF8; AlphaScreen BAZ2B-H3K14Ac peptide displacement; Potency, µM (top dose mostly 114 µM), for the others: at the top dose activity change, negative = inhibition, most hits filed as inhibitors; actives 4.4% (n = 360,000); AID 504333; also: potency is read from the fitted curve at half-maximal effect; % is scaled to controls: 0 for no effect and ±100 for the full control effect; nearly all actives have a fitted effect of over 60% in size
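BAZ2B 50 nM plus b-H3(5-23)K14Ac 50 nM, PBS pH 7.4/0.01% Tween-20, 30 min RT; compound added (max 110 uM), 30 min RT; streptavidin donor/Ni-chelate acceptor beads 10 ug/mL final, 20 min dark; AlphaScreen read.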
The depositor's hits bear a star; ? = inconclusive; . = not tested or not shown; [ ] = dose if it differs, or a comment. Unless noted, calls follow the shape of the dose curve; as a rule, active = well fitted inhibition curve with a large enough effect; inconclusive = small, poorly fitted or top-dose-only effect; inactive = no such curve, though single readings can be large or run the other way.

SMILES | JMJD2A Tudor | CtBP-E1A blk | HP1b chromo inh | G9a block | Six1-Eya2 blk | BAZ2B block
Cc1ccc2nc(-c3ccc(NC(=O)COC(=O)c4ccc(=O)[nH]c4)cc3)sc2c1 | 45µM* | -1 | -17% | -15%[59 µM] | -20 | -1%
O=C(C1COc2ccccc2O1)N1CCCC1 (centres undefined) | -8% | 1 | 33% | 1% | -1 | -12%
Cc1cc(C)c2nc(NNC(=O)c3cc(-c4cccs4)nc4ccccc34)sc2c1 | ? | 0 | 36% | 32µM* | -9 | ?
CN(Cc1cc(=O)n2ccsc2n1)Cc1nc2ccccc2c(=O)[nH]1 | -15% | -29 | 40% | ? | -28 | .
Cc1csc2nc(-c3cccc(NC(=O)c4ccccc4F)c3)cn12 | -26% | . | 13%[57 µM] | 11%[59 µM] | . | -32%
COc1cc(C(CCN2CCCCC2)c2c(OC)cc(OC)c3c2OC(=O)CC3c2ccc(N(C)C)cc2)cc(OC)c1OC (centres undefined) | 40µM* | . | ? | . | . | .
COc1ccccc1NC(=O)CSc1nc2ccccc2c2nc(-c3ccccc3)nn12 | 32µM* | . | 28% | 6%[59 µM] | . | -2%
O=C(Cc1c[nH]c2ccccc12)N1CCN(c2ccccc2)CC1 | -28% | -5 | 9% | ? | -6 | -30%
Cc1cc(C)cc(-n2ccn(Cc3ccccc3C)c(=O)c2=O)c1 | -8% | . | 17% | 4%[59 µM] | . | -1%
Cc1cc(C)n(-c2nnc(C)n2N)n1 | ? | 6 | 6% | 50µM* | 12 | -14%
O=c1[nH]c2cc3c(cc2cc1C(c1nnnn1CC1CCCO1)N1CCCCCC1)OCCO3 (centres undefined) | -14% | -1 | 20% | 11µM* | -1 | ?
CCCn1c(SCC(=O)NCc2ccc(F)cc2)n[nH]c1=O | 45µM* | 3 | -14% | 2% | 3 | -13%
Cc1cc(C(=O)COC(=O)C(C)NC(N)=O)c(C)n1Cc1ccco1 (centres undefined) | ? | 2 | -2% | -34% | -2 | ?
CCN1CCN(C(=S)NC(=O)c2cccs2)CC1 | 8.9µM* | 4 | -17% | 50µM* | 16 | ?
CN1CCN(c2ccc(-c3nc(-c4ccccc4)no3)cc2[N+](=O)[O-])CC1 | -27% | . | 14% | -1%[59 µM] | . | ?
CCCC(=O)N1CCCC(C(=O)c2cccc(OC(C)C)c2)C1 (centres undefined) | -1% | 4 | 38% | . | -3 | .
O=C1c2ccccc2NC(c2cn[nH]c2-c2ccccc2)N1O (centres undefined) | -17%[57.1 µM] | -8 | 46% | ? | 2 | -8%
Cc1cc(Cn2nc(C(=O)NCC3CC3)cc2-c2ccccc2)on1 | -1% | -1 | 41% | -16%[2.33 µM] | 0 | -3%
O=C(O)c1ccc(C2Nc3ccccc3-c3nnc(SCc4ccc(Cl)cc4)nc3O2)cc1 (centres undefined) | ? | . | 7% | -27%[59 µM] | . | 50µM*
Cc1ccc(S(=O)(=O)N2CCCCC2)cc1NC(=O)CCc1nc2ccccc2c(=O)[nH]1 | -20% | -5 | 17% | 3.2µM* | -10 | -31%
Nc1nonc1N/N=C/c1c(O)ccc2ccccc12 | -29% | -1 | 16% | ? | -1 | -28%
O=C(NCc1cccs1)c1nn(-c2ccccc2Cl)nc1CO | -13% | . | 55% | ? | . | -2%
COc1ccc(N2C(=O)CC(N3CCN(C(=O)c4ccco4)CC3)C2=O)cc1 (centres undefined) | -10% | -1 | 2% | 56µM* | 5 | -11%
CCCCn1c(=O)[nH]c(=O)c2c1nc(-c1ccc(C(F)(F)F)cc1)n2C | -2% | 3 | 24% | 8% | -4 | -3%
O=C(CN1CCCCCC1)Nc1ccccc1 | 8.9µM* | -21 | ? | 4µM* | 8 | 50µM*
SMILES | JMJD2A Tudor | CtBP-E1A blk | HP1b chromo inh | G9a block | Six1-Eya2 blk | BAZ2B block
CC(=O)c1ccc(N2CCN(c3nc4ccccc4c4nc(-c5cccc(C)c5)nn34)CC2)cc1 | 5% | . | 39% | 20%[59 µM] | . | 4%
CC(O)(c1ccccc1)c1nc(-c2csc3ccccc23)cs1 (centres undefined) | . | 5 | . | . | 6 | .
O=C1Nc2ccccc2N(O)N1c1ccc(Cl)cc1 | -3% | -8 | 16% | 2% | 9 | -17%
O=C(c1cc(COc2ccc(F)cc2Cl)on1)N1CCCCCC1 | 16% | . | 41% | 90% | 9 | 35%
COc1ccc(-c2nc3n(n2)C(=O)CC(c2ccco2)S3)cc1 (centres undefined) | 32µM* | -1 | -2% | 2.2µM* | -10 | ?
COC(=O)c1cccc(N2C(=O)C[C@](Sc3ccc(C)cc3)(C(=O)OC)[C@H]2c2ccccc2)c1 | . | -6 | . | . | -6 | .
COc1ccc(CCNC(=O)C(=O)NCC(c2cccs2)S(=O)(=O)c2ccc(C)cc2)cc1 (centres undefined) | -3% | . | 27% | 6%[59 µM] | . | 2%
CC(C)Cc1nnc(NS(=O)(=O)c2ccccc2)s1 | . | -2 | . | . | 9 | .
COCOc1ccc(-c2ncc(OC)nc2NC(=O)c2cc(C)oc2C)cc1 | . | -17 | . | . | -5 | .
Cc1csc(CNc2ncnc3ccc(-c4ccco4)cc23)c1 | . | . | . | -32%[12.7 µM] | . | -22%
COc1ccc([C@H]2[C@H](C(=O)C(C)(C)C)N3N=Cc4ccccc4C3[C@]23N=C(c2ccccc2)OC3=O)cc1 (some centres undefined) | -31% | -14 | 7% | . | -19 | ?
CC(C)c1ccc(NC(=O)c2cc(S(=O)(=O)NCc3ccccc3Cl)ccc2F)cc1 | -27% | . | 13% | -3%[59 µM] | . | 3%
Oc1ccc(-c2csc(Nc3ncccn3)n2)cc1O | 28µM* | ? | 71µM* | 2.2µM* | -14 | .
CCOCCCNC(=O)C(NC(=O)c1ccccc1O)c1ccc(C)cc1 (centres undefined) | -1% | -23 | 41% | 5.6µM* | 5 | -3%
CC(C)OCCCn1c(-c2ccc(Br)cc2)c[nH]c1=S | ? | -28 | -29% | 3.5µM* | -2 | ?
Cc1ccccc1OCC(O)Cn1c(SC(C)C)nc2c1c(=O)[nH]c(=O)n2C (centres undefined) | ? | -1 | -12% | 3.5µM* | 5 | -27%
N#CC1=C(N)Oc2cc(O)ccc2C1c1cccs1 (centres undefined) | -3% | 0 | 28% | 56µM* | -16 | -3%
CN(C)c1ccc(C(CNC(=O)c2ccccc2Cl)N2CCc3ccccc32)cc1 (centres undefined) | 18µM* | . | ? | 14µM* | . | 13µM*
NC(=S)NNC(=O)Nc1ccc(Cl)c(Cl)c1 | ? | -29 | 13% | ? | 1 | -20%
CC(=O)Nc1ccc(Sc2ccccc2C(=O)Nc2ccc(F)cc2)cn1 | ? | . | ? | ? | -1 | -17%
